Structures are written as SMILES.

Twelve compounds from ChEMBL document CHEMBL3433997, “St. Jude Leishmania screening dataset” (2016) can be followed below.

Format in all cases: functional
The target of assay [1] is Solute carrier family 2, facilitated glucose transporter member 1 (Homo sapiens) (UniProt P11166). Briefly: ST_JUDE_LEISH: Cytotoxicity at 2uM final concentration against transgenic Leishmania Mexicana promastigotes LmGLUT1 that are glucose transport deficient and complemented with the human glucose transporter GLUT1. Activity is measured by DNA content using SYBR green in vitro.
Sequence of Solute carrier family 2, facilitated glucose transporter member 1 (Homo sapiens) (P11166 whole entry): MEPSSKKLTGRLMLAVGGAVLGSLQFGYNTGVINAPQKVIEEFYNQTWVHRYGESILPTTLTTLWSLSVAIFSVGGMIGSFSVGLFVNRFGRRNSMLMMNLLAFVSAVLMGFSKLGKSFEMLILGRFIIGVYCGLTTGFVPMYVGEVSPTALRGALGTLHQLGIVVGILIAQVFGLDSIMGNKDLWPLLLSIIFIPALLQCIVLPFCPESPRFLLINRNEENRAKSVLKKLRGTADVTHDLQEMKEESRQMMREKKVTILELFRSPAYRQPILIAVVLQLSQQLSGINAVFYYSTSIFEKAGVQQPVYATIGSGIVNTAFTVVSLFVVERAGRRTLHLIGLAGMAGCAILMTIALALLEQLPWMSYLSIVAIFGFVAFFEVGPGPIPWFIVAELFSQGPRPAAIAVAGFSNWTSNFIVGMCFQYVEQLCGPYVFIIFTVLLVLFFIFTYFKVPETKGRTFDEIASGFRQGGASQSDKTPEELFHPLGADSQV

Assay [2] deals with Hexose transporter 1 (Plasmodium falciparum) (UniProt O97467). The assay can be described thus: ST_JUDE_LEISH: Cytotoxicity at 2uM final concentration against transgenic Leishmania Mexicana promastigotes LmPfHT that are glucose transport deficient and complemented with the Plasmodium falciparum hexose transporter. Activity is measured by DNA content using SYBR green in vitro.

Assay [3] concerns the target Glucose transporter (Leishmania mexicana) (UniProt O61059). Briefly: ST_JUDE_LEISH: Cytotoxicity at 2uM final concentration against transgenic Leishmania Mexicana promastigotes LmGT2 that are glucose transport deficient and complemented with the L. Mexicana glucose transporter 2. Activity is measured by DNA content using SYBR green in vitro.

For `COc1ccc(NC(=O)[C@H](C)Nc2cc(C)nc(NCC3CCCCC3)n2)cc1`, the inhibition in assay [1] amounted to 5.31%; in assay [2], 3.39%; in assay [3], 3%.
As for `O=C(/C=C/c1ccc(Cl)cc1)NCCCCCN1CCCC(C(=O)Nc2ccc(F)c(Cl)c2)C1` (stereo unspecified), the inhibition in assay [1] came to 2.06%; in assay [2] it was 1.34%; in assay [3], 2.38%.
Turning to `Cc1[nH]c2ccccc2c1C(=O)C(C)Sc1nnc(-c2ccccc2Br)[nH]1` (stereo unspecified), the inhibition came to 0.54% in assay [1], 2.81% in assay [2] and 0.86% in assay [3].
The corresponding values for `COc1cc(CCCON2C(=N)N=C(N)NC2(C)C)cc(OC)c1OC` are 1.04%, -0.26% and 1.06%.
Take `COc1cc2nc(N(C)Cc3cccc(I)c3)nc(N)c2cc1OC`: the results for the inhibition in assay [1], in assay [2] and in assay [3] were 4.75%, 7.24% and 1.56%, respectively.
For `Oc1ccc(-c2ccccc2)cc1CN1CCCCCC1`, the inhibition in assay [1] came out at 1.18%; in assay [2], 2.49%; in assay [3], 1%.
The corresponding values for `COc1ccc2nccc([C@@H](O)CN3CCC(NCc4nc5c(OCc6ccccc6)cccc5[nH]4)CC3)c2c1` are 4.97%, 3.37% and 4.99%.
`Cc1cc(N[C@@H](Cc2ccccc2)C(=O)NCc2cccc(F)c2)nc(NCCc2ccc(F)cc2)n1`: the values for the inhibition in assay [1], in assay [2] and in assay [3] were 4.47%, 2.55% and 1.36%, respectively.
For `COc1ccc2nccc([C@@H](O)CN3CCC(NCc4cc5cc(C)ccc5s4)CC3)c2c1`, the inhibition in assay [1] turned out to be 31.5%; in assay [2], 46%; in assay [3], 21.9%.
Turning to `CN1CCN(CCCSc2ccc3c(c2)ncn3-c2cc(OCc3ccccc3C(F)(F)F)c(C(N)=O)s2)CC1`, the results for the inhibition in assay [1], in assay [2] and in assay [3] were 8.47%, 11.1% and 0.97%, respectively.
With `CN(Cc1cccc(O)c1)C1CCN(c2cc(NC(=O)c3cccc(F)c3)ccn2)CC1`, the inhibition in assay [1] was 0.01%; in assay [2], 1.18%; in assay [3], 1.33%.
Consider `NC(=O)C1CCN(Cc2cccc(-c3cccc(-c4nc5cc(C(F)(F)F)ccc5[nH]4)c3)c2)CC1`, for which the inhibition in assay [1] was determined as 13.1%; in assay [2] it was 11.4%; in assay [3] it was 10.3%.
